# Laboratory results taken from PMC10668032, “Altered binding affinity of SIX1-Q177R correlates with enhanced WNT5A and WNT pathway effector expression in Wilms tumor”.
# Whole data set: some 33,000 sequences, median “e-score” near -0.05, cut for the highest 2% near 0.38. The sample as a whole holds a higher share of the highest values than the screen did.
# Target: T1, SIX1-Q177R homeodomain (human, UniProt Q15475 108-198, Q177R)
# T1 sequence: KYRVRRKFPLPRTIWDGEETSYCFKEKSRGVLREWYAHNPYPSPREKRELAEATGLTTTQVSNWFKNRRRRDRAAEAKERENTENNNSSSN
# Experiment: universal protein binding microarray; Universal all-10-mer PBM (8x60K, AMADID 030236), 300 nM GST-tagged protein, Alexa Fluor 488 anti-GST; buffer, salt, pH and temperature not stated (as in Berger); high values mean tight binding
# Details: protein: ivt; tags: N-terminal GST; dsDNA, one strand shown
# Procedure, shortened: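 Binding was expressed as 8-mer E-scores calculated with the Universal PBM Analysis Suite. The GST-tagged homeodomains, made by in vitro transcription/translation, were applied in duplicate at 300 nM final concentration to universal 'all 10-mer' protein binding microarrays (8×60K format).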
row,Sequence,binding signal [E-score]
1,AACCCCAT,0.169 ± 0.00626
2,GTGTTGCA,0.3853 ± 0.00118
3,GCTTAACA,0.171 ± 0.0194
4,CACACCAA,0.38 ± 0.0115
5,GTATCTGA,0.236 ± 0.00609
6,GCAGACAC,0.352 ± 0.0222
7,GCGGGTAA,0.164 ± 0.019
8,CCTAACAC,0.404 ± 0.00657
9,GGTGTCAC,0.4915 ± 0.00356
10,CACTGTTA,0.255 ± 0.0243
11,GTGTACAC,0.4741 ± 0.00152
12,GAGGGTAC,0.183 ± 0.0122
13,GGGGGATA,0.2 ± 0.0198
14,ACATACAC,0.421 ± 0.012
15,CACCAGCG,0.22 ± 0.0046
16,GCACCGCA,0.169 ± 0.0396
17,CATGTGTA,0.2594 ± 0.00165
18,CCGACACC,0.488 ± 0.0101
19,AATCTGGT,0.159 ± 0.0527
20,CCCCCCTC,0.163 ± 0.0311
21,AGGTTACA,0.182 ± 0.0252
22,ACACTTCG,0.327 ± 0.0333

row,Sequence,binding signal [E-score]
1,CCCCCAAG,0.227 ± 0.0377
2,CGTGTAAA,0.435 ± 0.0253
3,CCGGTGCG,0.179 ± 0.0475
4,CTACAACA,0.161 ± 0.0103
5,CGGAGTAA,0.266 ± 0.0379
6,CCGTTGAC,0.16 ± 0.0161
7,GGGTTACA,0.242 ± 0.0177
8,GAGTACTC,0.1739 ± 0.000948
9,CACCGGTA,0.345 ± 0.00414
10,AGTGACTC,0.193 ± 0.0365
11,AACACCAG,0.4653 ± 0.00151
12,CACACCTC,0.403 ± 0.00914
13,CGGGATCA,0.269 ± 0.00773
14,AGTATACA,0.235 ± 0.0155
15,CAGCGGGG,0.194 ± 0.00852
16,ACTTCTAC,0.182 ± 0.0104
17,CCGTGTCG,0.441 ± 0.0221
18,ATCGGTGC,0.204 ± 0.0156
19,CGCCGTAC,0.178 ± 0.00701
20,CGTGATCC,0.195 ± 0.0306
21,AACTACCC,0.151 ± 0.011
22,GGAGGACA,0.246 ± 0.019

row,Sequence,binding signal [E-score]
1,CACGGGTA,0.291 ± 0.0126
2,CGGGATCC,0.209 ± 0.0344
3,CCGGGTAA,0.177 ± 0.0166
4,GGGTAAAC,0.193 ± 0.00601
5,CGATCCAC,0.2384 ± 0.00175
6,ACGGTGTA,0.4693 ± 0.00139
7,CACCCCCA,0.368 ± 0.0341
8,CACCTGTA,0.232 ± 0.0126
9,CACTAGGC,0.221 ± 0.00293
10,CACCATAC,0.3492 ± 0.0017
11,CTGGATAC,0.222 ± 0.0101
12,ACACAGGG,0.158 ± 0.0633
13,ATACGGGG,0.171 ± 0.0145
14,ATACACCG,0.472 ± 0.00491
15,CCCGAGAC,0.204 ± 0.023
16,ATGGAGAC,0.174 ± 0.0638
17,AGTGTTCA,0.343 ± 0.0114
18,TCGGATAA,0.194 ± 0.0204
19,GTGTACCA,0.4446 ± 0.00264
20,CAGGGTAA,0.21 ± 0.00942
21,CGCCACCC,0.19 ± 0.0435
22,CGCACTAC,0.152 ± 0.0379

row,Sequence,binding signal [E-score]
1,CGCGTATC,0.155 ± 0.05
2,GAGGGGTA,0.277 ± 0.00472
3,TGTCCACA,0.205 ± 0.0326
4,AACTCCCG,0.181 ± 0.0506
5,ACCCTGTA,0.153 ± 0.0186
6,GTAGTGAC,0.26 ± 0.0183
7,ACAACACC,0.455 ± 0.00357
8,CACTGGCA,0.28 ± 0.0195
9,ATTGGGTG,0.261 ± 0.0204
10,CACACCAG,0.416 ± 0.029
11,CGTGTAAG,0.428 ± 0.0306
12,CCGAGACA,0.274 ± 0.00602
13,GTGTGGTA,0.265 ± 0.00181
14,CCGTGCGA,0.155 ± 0.0514
15,AGATACCC,0.278 ± 0.0188
16,GTTGGACA,0.245 ± 0.0116
17,ACCCGGAC,0.171 ± 0.0263
18,GTGTCTTA,0.3629 ± 0.00242
19,ACCTCCCA,0.191 ± 0.00743
20,GGAGTGCA,0.17 ± 0.0126
21,ACACCCTG,0.4727 ± 0.000955
22,CGGTGCGA,0.155 ± 0.0742

row,Sequence,binding signal [E-score]
1,GTACAACA,0.2 ± 0.0164
2,ACAAGGTG,0.264 ± 0.0157
3,CCGAATAC,0.163 ± 0.00356
4,AGTGTGTA,0.285 ± 0.00827
5,CAGGTATC,0.328 ± 0.00751
6,ACACGACA,0.404 ± 0.00581
7,GGTCCACA,0.17 ± 0.0089
8,CCCGGATA,0.164 ± 0.0511
9,CCCTACCA,0.167 ± 0.0194
10,ACACGCCC,0.4216 ± 0.00148
11,ACACCTAA,0.4446 ± 0.00441
12,GCACCACC,0.261 ± 0.00493
13,GCTAACCC,0.186 ± 0.00969
14,CCGCCGTA,0.164 ± 0.00253
15,CGACCTCA,0.168 ± 0.0123
16,ACACGGCA,0.3737 ± 0.00357
17,CACTGGTA,0.3128 ± 0.00191
18,CAACACGA,0.328 ± 0.0204
19,ACCCCAGT,0.27 ± 0.0137
20,ACCAACAC,0.41011 ± 0.000354
21,AGAACCCC,0.182 ± 0.0559
22,GCGGGTTA,0.21 ± 0.00486
